Reference: PubChem BioAssay (NCI)
Values joined by “and” are separate entries in the source; they are usually repeats but may differ in a detail not shown here. Identical values can stand only once. The panel holds about 79,000 compounds, 15% with a hit somewhere; the sample as a whole holds those more often. Rule as the data show it: active = growth inhibition above about 70%; inactive = the rest.

How the values were obtained:
[1] = NCI Yeast Anticancer Drug Screen. Data for the rad50 strain (AID 155);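 also: 0% = growth of vehicle-only cultures of the same strain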; conditions: S. cerevisiae rad50 strain growth inhibition, hits give high values; at 50.0 µM unless noted
Outline: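 Relative growth inhibition (compound vs vehicle) was measured in yeast with a defined repair-gene alteration.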

[2] = NCI Yeast Anticancer Drug Screen. Data for the mec2-1 strain (AID 157); conditions: S. cerevisiae mec2-1 strain, hits give high values; at 50.0 µM unless noted
Outline: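 mec2-1 yeast strain, carrying an alteration in DNA damage repair or cell cycle control, was exposed to compounds; growth inhibition was measured relative to vehicle-treated controls.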

[3] = NCI Yeast Anticancer Drug Screen. Data for the sgs1 mgt1 strain (AID 161);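 also: 0% = growth of cultures given vehicle only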; conditions: S. cerevisiae sgs1 mgt1 strain, hits give high values; at 50.0 µM unless noted
Outline: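 Compounds are added to genetically altered yeast, and growth is compared with cultures given vehicle alone to give percent inhibition.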

[4] = NCI Yeast Anticancer Drug Screen. Data for the cln2 rad14 strain (AID 165);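 also: 0% = growth equal to vehicle treated cultures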; conditions: S. cerevisiae cln2 rad14 strain, hits give high values; at 50.0 µM unless noted
Outline: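 Yeast carrying cln2 and rad14 alterations (cell cycle control and DNA damage repair) were exposed to compounds. Growth inhibition was measured against vehicle-treated controls.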

[5] = NCI Yeast Anticancer Drug Screen. Data for the bub3 strain (AID 167); conditions: S. cerevisiae bub3 mutant strain, hits give high values; at 50.0 µM unless noted
Outline: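 Screening used yeast with an engineered genetic alteration affecting cell cycle control. Compound-exposed cultures were compared with vehicle cultures, and reduced growth was taken as inhibition.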

[6] = NCI Yeast Anticancer Drug Screen. Data for the mlh1 rad18 strain (AID 175); conditions: S. cerevisiae mlh1 rad18 strain growth inhibition, hits give high values; at 50.0 µM unless noted
Outline: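 Growth inhibition of the yeast strain was measured after compound exposure and expressed relative to vehicle-treated controls. The strain carries defined defects in DNA damage repair.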

Measured: growth inhibition

CCCCCCC(CCN(C)C)(C(C)=O)c1ccccc1 (stereo not given)
inactive: [1] -3.3% | [2] 3.7% | [3] 1.05% | [4] -3.5% | [5] 6.85% | [6] 11.1%

OCC1OC(n2cnc3c2NC=NC[C@H]3O)C(O)C1O (stereo not given in full)
inactive: [1] 32.4% | [2] -3.8% | [3] 25.4% | [4] -7.55% | [5] 6.25% | [6] 25.8%

OC1COC(c2ccccc2)OC1 (stereo not given)
inactive: [1] -7.15% | [2] -2.1% | [3] 4.15% | [4] -5.85% | [5] -1.75% | [6] 24.6%

Cc1ccccc1Cc1nccc2c1[nH]c1ccccc12
inactive: [1] -3% and -0.7% | [2] -11.5% and -15.1% | [3] -9.05% | [4] -29.5% | [5] -8.45% | [6] -16.9% and 50.1%

C[C@H]1/C(=C/C(=O)OCCN(C)C)CC[C@H]2[C@H]1C(=O)C[C@H]1C(C)(C)[C@@H](O)CC[C@]21C
inactive: [1] 1.2% | [2] -1.75% | [3] -0.55% | [4] 13.8% | [5] 15.9% | [6] -34.1%

O=S1(=O)OCCOS(=O)(=O)C1(Br)Cc1ccccc1
inactive: [1] -67.7% | [2] -40.6% | [3] -37.5% | [4] -40.4% | [5] -63.8% | [6] -24.2%

O=C1CCCc2[nH]ccc21
inactive: [1] -14.7% | [2] -1.2% | [3] -9.25% | [4] 64.6% | [5] 14.8% | [6] -4.55%

N#C/C(=C\c1ccc2ccccc2c1)C(=O)c1ccccc1
inactive: [1] 13.7% | [2] -14.3% | [3] -15.3% | [4] 17.8% | [5] -17.7% | [6] -47.7%

CCOC(=O)C1=C(C(=O)c2ccc(OC)cc2)C(c2ccc([N+](=O)[O-])cc2)C(C(=O)c2ccc(OC)cc2)=C(C(=O)OCC)N1
inactive: [1] 11.1% | [2] 5.8% | [3] 0.1% | [4] 14.1% | [5] 4.95% | [6] -3.25%

CCN(CC)CCOc1cccc(NC(=O)CN(CC)CC)c1
inactive: [1] -8.2% | [2] -25.8% | [3] 15.3% | [4] 1.4% | [5] 17% | [6] 1.65%

COc1cc(OC)c(I)cc1Cl
inactive: [1] -10.1% | [2] -37.5% | [3] 4.55% | [4] 13.4% | [5] -29.2% | [6] -12.3%

O=[N+]([O-])C(C(Cl)=C(Cl)Cl)=C(N1CCOCC1)N1CCOCC1
inactive: [1] -25.2% | [2] -21.1% | [3] -19.1% | [4] -9.6% | [5] 5.1% | [6] 1.85%

CNC(=O)OCc1cc(C)cc(C)c1-c1ccco1
inactive: [1] -4.95% | [2] -9.15% | [3] 28.4% | [4] 4% | [5] 10.3% | [6] 7.05%

Fc1ccc2c(c1)SC1Oc3ccccc3-c3c1c-2nn3-c1ccccc1 (stereo not given)
inactive: [1] -5.45% | [2] -7.45% | [3] -17.4% | [4] 8.8% | [5] -11.1% | [6] -2.6%

CN(/N=C/c1cccs1)c1ccc(Cl)cc1[N+](=O)[O-]
inactive: [1] -29.4% | [2] -8.95% | [3] -13.8% | [4] 0.95% | [5] -7.45% | [6] -1%

CCOC(=O)C1CC2OC2CC1C(=O)OCC (stereo not given)
inactive: [1] 0.55% | [2] -36.9% | [3] -15.2% | [4] 12.4% | [5] -1.9% | [6] -33.2%

COc1cc(Nc2nc3ccc(C(F)(F)F)cc3nc2C(=O)O)cc(OC)c1OC
inactive: [1] 15.8% | [2] 20.3% | [3] 29.9% | [4] 48.7% | [5] 24.8% | [6] 10.3%

Cc1ccc(S(=O)(=O)NNC(=O)CCn2[nH]c(=O)c(Cl)c(Cl)c2=O)cc1
inactive: [1] -16.9% | [2] -9.65% | [3] -8.1% | [4] -38.1% | [5] -0.3% | [6] -12.1%

Cc1nc(C(N)=S)sc1C(=O)C/C(=N/N)C(=O)Nc1ccc(Cl)cc1
inactive: [1] 2.05% | [2] -8.55% | [3] 3.2% | [4] -3.65% | [5] -17.8% | [6] -20.9%

CCOc1ccc(/C=C/C(=O)c2sc(NNC(C)=O)nc2C)cc1
inactive: [1] 20.1% | [2] 25.1% | [3] -11.6% | [4] 12.7% | [5] 25.9% | [6] 22.4%
